# An excerpt weighted towards active compounds, which were near 4.1% of everything screened.
# DAX1 inh-1: inhibitors of DAX1 repression of SF-1 activated StAR promoter. AID 652010. HEK293T StAR-luciferase reporter, SF-1/DAX-1 repression relief. inhibition, % at 6.8 µM. hit rate 1.1% among 370,000;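 active = inhibition above the mean over all tested compounds plus 3 SD, cut at about 3.6% in these data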;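 note: 0% = DAX-1 cells with DMSO and 100% = cells lacking DAX-1 with DMSO; higher inhibition means more luminescence from relief of DAX-1 repression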
# hcDAF-12 act: activators of H. contortus DAF-12 nuclear receptor; activation, % at 6.8 µM; hit rate 1.4% among 370,000; HEK293 hcDAF-12 lit1-tk-luc reporter, luminescence; 0% DMSO, 100% Δ7-dafachronic acid;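 active = activation above the mean of all tested compounds plus 3 SD, cut at about 5.5% in these data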;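 note: 100% = response to 3 µM Δ7-dafachronic acid high control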
# ssDAF12 agonist: activators of S. stercoralis DAF-12 nuclear receptor; HEK293 ssDAF-12/GRIP1 lit1-tk-luc reporter, luminescence; % of 3 µM dafachronic acid response; activation, % at 6.8 µM; hit rate 1% among 370,000; AID 652126;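 active = activation above the mean over all tested compounds plus 3 SD, cut at about 0.9% in these data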;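 note: 0% = DMSO-only wells and 100% = 3 µM delta7-dafachronic acid wells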
# hgDAF12 agonist: agonists of H. glycines DAF-12 nuclear receptor. HEK293 GAL4-hgDAF12 UAS-luciferase reporter, agonist luminescence; normalized to butyrate control. activation, % at 6.8 µM. hit rate 1.8% among 370,000;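 active = activation above a cutoff set at the mean of all screened compounds plus 3 SD, cut at about 10% in these data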;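 note: 0% = DMSO wells and 100% = sodium butyrate wells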
# DAX1 inh-2: NR0B1 (DAX1) inhibition; inhibition, % at 6.75 µM; HEK293 Gal4-DAX1 luciferase reporter, luminescence; P51843; hit rate 0.99% among 340,000;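 active = inhibition above the mean over all tested compounds plus 3 SD, cut at about 4.2% in these data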;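 note: 0% = DAX1-transfected cells with DMSO and 100% = empty-vector control cells with DMSO; inhibition shows as a rise in luminescence from relieved DAX1 repression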
# DAX1 inh confirm: confirmation of human DAX1 (NR0B1) inhibitors. shares compounds with DAX1 inh-1. HEK293T StAR-promoter luciferase reporter, SF-1/DAX-1 repression. inhibition, % at 6.8 µM. hit rate 87% among 2,400;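 active = inhibition above the average of every tested compound plus 3 SD, cut at about 3.8% in these data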;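 note: 0% = DAX-1 cells with DMSO and 100% = no DAX-1 control cells with DMSO; active compounds raise luminescence by relieving repression of the StAR reporter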
# SF1 mutant ctr: counter-screen for DAX1 inhibitors: nonselective inhibitors with SF-1 AF2 mutant; shares compounds with DAX1 inh-1; HEK293 StAR-luciferase, luminescence; inhibition, % at 6.8 µM; hit rate 78% among 2,400; AID 652136;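 active = inhibition above the mean of all tested compounds plus 3 SD, cut at about 3% in these data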;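 note: 0% = DAX-1 transfected cells with DMSO and 100% = cells without DAX-1 with DMSO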
# LXR ag: LXR-beta agonism as hcDAF-12 counter-screen; shares compounds with hcDAF-12 act; HEK293 Gal4-LXR tk-luc reporter, luminescence, 24 h; normalized: DMSO 0%, positive control 100%; activation, % at 6.8 µM; 3,400 tested, under 10 active;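 active = mean percent activation of the reporter above a cutoff set as the average over tested compounds plus their standard deviation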
# Target sequence (P55055 whole entry, looked up, the tested form may be a part): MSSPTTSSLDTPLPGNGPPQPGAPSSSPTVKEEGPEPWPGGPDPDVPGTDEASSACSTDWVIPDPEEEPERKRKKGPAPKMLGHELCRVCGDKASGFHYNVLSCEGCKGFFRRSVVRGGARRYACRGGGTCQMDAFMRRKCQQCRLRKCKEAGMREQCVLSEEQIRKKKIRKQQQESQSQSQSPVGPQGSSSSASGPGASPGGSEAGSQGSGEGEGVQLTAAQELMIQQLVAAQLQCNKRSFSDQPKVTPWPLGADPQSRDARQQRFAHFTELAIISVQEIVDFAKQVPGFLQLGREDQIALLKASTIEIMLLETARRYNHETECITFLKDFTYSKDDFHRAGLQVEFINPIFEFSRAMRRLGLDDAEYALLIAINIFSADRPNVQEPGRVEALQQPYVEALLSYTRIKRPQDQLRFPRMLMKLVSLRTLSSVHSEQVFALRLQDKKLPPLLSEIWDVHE
# hcDAF12 conf: confirmation of H. contortus DAF-12 agonists; shares compounds with hcDAF-12 act; HEK293 hcDAF-12 lit1-tk-luc reporter, luminescence; % of Δ7-dafachronic acid response; activation, % at 6.8 µM; hit rate 61% among 3,400;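 active = mean activation across triplicate tests above the threshold derived from the earlier primary screen, cut at about 5.5% in these data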;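 note: 0% = DMSO only wells and 100% = 3 µM Δ7-dafachronic acid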
# hgDAF12 ag: hgDAF-12 agonism, confirmation assay | shares compounds with hgDAF12 agonist | HEK293 GAL4-hgDAF12 luciferase reporter, agonist mode; percent of butyrate response | activation, % at 6.8 µM | hit rate 80% among 3,300 | AID 743050;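 active = mean activation over triplicate wells above the hit cutoff derived from the earlier primary screen, cut at about 11% in these data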;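 note: 0% = DMSO low control and 100% = 2 mM sodium butyrate high control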
# LXRb DAF12 ctr: LXR-beta agonism as DAF-12 counter-screen; HEK293 Gal4-LXR luciferase reporter, 24 h; shares compounds with hgDAF12 agonist; AID 743051; activation, % at 6.8 µM; 3,300 tested, under 10 active;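 active = mean activation of the triplicate above a set limit carried over from the primary screen, none filed active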
# An asterisk follows results filed as active; nt = not tested or not shown.
SMILES,DAX1 inh-1,hcDAF-12 act,ssDAF12 agonist,hgDAF12 agonist,DAX1 inh-2,LXR ag,hcDAF12 conf,others
OC(CN1CCCCC1)c1c[nH]c2ccccc12 (centres undefined),0,8.0*,0,0,2,0,4,
Cc1c(C(c2ccc(O)cc2)c2c(O)c3ccccc3oc2=O)c(=O)n(-c2ccccc2)n1C (centres undefined),0,-1,-1,-1,-1,nt,nt,
N#Cc1c(Br)n(C2OC(CO)C(O)C2O)c2ncnc(N)c12 (centres undefined),0,1,-1,18*,7.6*,nt,nt,hgDAF12 ag=10;LXRb DAF12 ctr=1
CCN1C(=O)N(CC)C(=O)C2(Cc3ccccc3N3CCN(c4ccccc4)CC32)C1=O (centres undefined),1,8.7*,0,10,nt,0,3,
COc1ccc(CC(C)Nc2cccc(F)c2)cc1 (centres undefined),0,-1,-1,5,3,nt,nt,
O=C(NC1CN2CCC1CC2)c1ccc(Cl)cc1 (centres undefined),-1,0,-1,2,nt,nt,nt,
c1ccc2sc(NC3=NCCN3)nc2c1,1,9.3*,0,7,2,1,7.2*,
C=CCn1c(O)c(/C=C2\C=Nc3ccccc32)c(=O)[nH]c1=O,0,6.7*,0,1,nt,0,5,
COc1ccc(Cl)cc1N=Cc1c(O)n(C)c(=O)n(C)c1=O,0,-3,-1,4,0,nt,nt,
COP(=O)(C#Cc1ccccc1)C(O)c1ccc(Br)cc1 (centres undefined),0,-1,-1,0,1,nt,nt,
Clc1ccccc1Nc1ncnc(-n2cccc2)n1,2,11*,1,13*,3,1,9.2*,
O=C(N/N=C/c1c(O)n(C2CCCCC2)c(=S)[nH]c1=O)c1ccccc1O,0,-1,-1,0,1,nt,nt,
O=C(NC1CCCCC1)N1Cc2cc(Br)ccc2-n2nncc2C1,2,-2,-1,1,nt,nt,nt,
CC1=CC(=O)NP(=O)(Oc2ccc3ccccc3c2)N1 (centres undefined),1,-1,-1,0,0,nt,nt,
COc1cccc(-c2ccc3c(c2)C2c4cnnn4-c4ccccc4C(=O)N2CC3)c1 (centres undefined),1,-2,-1,2,nt,nt,nt,
COc1ccc2c3c([nH]c2c1)C(C)NCC3 (centres undefined),0,2,-1,-1,-1,nt,nt,
CC(c1ccccc1)n1cc(C(=O)NC2CCCC2)nn1 (centres undefined),-1,-1,-1,0,nt,nt,nt,
Cc1cccc(N=Nc2ccc(N(C)C)cc2)c1,3,8.7*,1.0*,13*,1,2,5,
Nc1c2c(nc3sc4c(c13)CCCC4)CCCCC2,2,3,0,14*,3,nt,nt,hgDAF12 ag=18*;LXRb DAF12 ctr=1
Nc1ccccc1N=Cc1c(O)n(CCC2=CCCCC2)c(=O)[nH]c1=O,3,9.6*,1,11*,3,0,1,
CSc1ccc(C(=O)C2CCCN(Cc3cc4ccccc4[nH]3)C2)cc1 (centres undefined),0,6.7*,1,0,0,0,6,
c1ccc(Cn2nnnc2C2CN=C(c3ccccc3)c3ccccc3N2)cc1 (centres undefined),0,0,-1,-1,nt,nt,nt,
CCOC(=O)[C@]12Cc3cc(OC)ccc3[C@H]1N(Cc1ccccc1)C(=O)c1cc(OC)ccc12,-1,-2,0,-6,nt,nt,nt,
O=[N+]([O-])c1nccn1CC(O)CN1CC1 (centres undefined),1,-1,-1,5,nt,nt,nt,
COc1ccc2nc(NC3=NCCN3)sc2c1,3,10*,1.0*,12*,3,1,7.4*,
SMILES,DAX1 inh-1,hcDAF-12 act,ssDAF12 agonist,hgDAF12 agonist,DAX1 inh-2,LXR ag,hcDAF12 conf,others
CCCCn1c(=O)c(C(=O)Nc2ccccc2)c(O)c2ccccc21,0,7.1*,0,2,1,0,7.6*,
c1ccc(Cc2cnc(N3CCNCC3)nc2)cc1,1,0,-1,0,nt,nt,nt,
COc1ccc(P2(=O)Nc3ccccc3N2)cc1,2,8.0*,1.4*,6,0,1,5,
C[C@]12CC3CC(N)(C1)C[C@@](C)(C3)C2,2,-1,-1,0,2,nt,nt,
O=Cc1c(C(=O)O)n(Cc2ccccc2F)c2ccccc12,0,7.9*,0,0,1,0,5,
CNC(=O)Oc1cccc(-c2cn3cc(Cl)ccc3n2)c1,5.8*,15*,2.5*,13*,-6,2,16*,DAX1 inh confirm=14*;SF1 mutant ctr=5.1*
CCOC(=O)CC[C@@H]1CC[C@]2(CCCN(Cc3ccccn3)C2)O1,0,0,-2,-1,nt,nt,nt,
COC(=O)[C@@]1(O)c2c(oc3cccc(O)c3c2=O)C=C[C@H]1O,-4,-3,-1,-10,nt,nt,nt,
CN(C)c1ccc2c(c1)N=C(c1ccco1)OP2(=S)N1CCOCC1 (centres undefined),1,7.6*,1.9*,4,0,0,2,
COc1ccc(C(C)=O)cc1CC(C(=O)c1ccc(Br)cc1)N(C)C (centres undefined),0,0,-1,14*,0,nt,nt,hgDAF12 ag=0;LXRb DAF12 ctr=0
OC1CN2CCC(O)C2C(O)C1O (centres undefined),-1,4,-1,-1,nt,nt,nt,
CCn1c(O)c(C=Nc2cc(Cl)ccc2Cl)c(=O)n(CC)c1=O,0,6.8*,0,3,0,0,1,
CN(C)C(Cc1ccccc1)C(=O)c1c[nH]c2ccccc12 (centres undefined),1,6.8*,0,2,-1,0,2,

# Compound activity (PubChem)
